PubChem BioAssay AID1159580 (chemical genetic matrix, 2015)
In all, about 5,500 compounds went through this assay and about 2,000 (36%) were called active. Roughly 18% stayed inconclusive and do not appear here. Cut-off read from the data, not from the text of the source: active = normalized growth mostly below about 0.91 (no sharp cut-off); inconclusive = no clear call, values can overlap the other calls; inactive = mostly above about 0.92. The list shows a part of the results.

Assay: chemical genetic growth profiling, strain panel (AID 1159580);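 note: tested at 20 µM; growth read once vehicle control cultures reached saturation at 30 °C; 1 = growth at the plate median or of vehicle wells; lower values mean less growth of the strain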
Conditions: growth OD
[1] = S. cerevisiae deletion strains, locus YDR150W, strain NUM1, hits give low values
[2] = S. cerevisiae deletion strains, locus YJR075W, strain HOC1, hits give low values
[3] = S. cerevisiae deletion strains, locus YNL322C, strain KRE1, hits give low values
[4] = S. cerevisiae deletion strains, locus YPL241C, strain CIN2, hits give low values
[5] = S. cerevisiae deletion strains, locus YBR229C, strain ROT2, hits give low values
[6] = S. cerevisiae deletion strains, locus YDL101C, strain DUN1, hits give low values
[7] = S. cerevisiae deletion strains, locus YEL061C, strain CIN8, hits give low values
[8] = S. cerevisiae deletion strains, locus YHR030C, strain SLT2, hits give low values
[9] = S. cerevisiae deletion strains, locus YLR039C, strain RIC1, hits give low values
[10] = S. cerevisiae deletion strains, locus YLR262C, strain YPT6, hits give low values

Measured: normalized growth

NC(CCP(=O)(O)O)C(=O)O (stereo not given)
inactive: S. cerevisiae deletion strains, locus YAL040C, strain CLN3, hits give low values 1.01 | S. cerevisiae deletion strains, locus YCL061C, strain MRC1 (second series), hits give low values 1 | [1] 1.01 | S. cerevisiae deletion strains, locus YDR363W, strain ESC2, hits give low values 0.988 | S. cerevisiae deletion strains, locus YER002W, strain NOP16, hits give low values 1.02 | [2] 0.992 | S. cerevisiae deletion strains, locus YNL175C, strain NOP13, hits give low values 1 | S. cerevisiae deletion strains, locus YNL197C, strain WHI3, hits give low values 0.983 | S. cerevisiae deletion strains, locus YNL224C, strain SQS1, hits give low values 0.989 | [3] 0.986 | S. cerevisiae deletion strains, locus YOR083W, strain WHI5 (second series), hits give low values 1.01 | [4] 1

CC(C)(C)S(=O)(=O)c1cnc(N)nc1N
inactive: S. cerevisiae deletion strains, locus YAL013W, strain DEP1, hits give low values 1.03 | [5] 1.01 | [6] 1 | [1] 0.969 | [7] 0.993 | S. cerevisiae deletion strains, locus YGR078C, strain PAC10, hits give low values 1.01 | S. cerevisiae deletion strains, locus YGR229C, strain SMI1, hits give low values 1.01 | [8] 1.07 | S. cerevisiae deletion strains, locus YHR087W, strain rtc3, hits give low values 1 | S. cerevisiae deletion strains, locus YJL187C, strain SWE1, hits give low values 1.02 | S. cerevisiae deletion strains, locus YJR043C, strain POL32, hits give low values 0.985 | [2] 1.01 | S. cerevisiae deletion strains, locus YKL190W, strain CNB1, hits give low values 1 | [9] 1.05 | S. cerevisiae deletion strains, locus YLR058C, strain SHM2 (second series), hits give low values 1.01 | S. cerevisiae deletion strains, locus YLR085C, strain ARP6, hits give low values 1.05 | [10] 1.06 | S. cerevisiae deletion strains, locus YML094W, strain GIM5, hits give low values 1.01 | S. cerevisiae deletion strains, locus YMR219W, strain ESC1, hits give low values 1.01 | S. cerevisiae deletion strains, locus YMR263W, strain SAP30, hits give low values 0.986 | S. cerevisiae deletion strains, locus YNL153C, strain GIM3, hits give low values 1 | S. cerevisiae deletion strains, locus YNL298W, strain CLA4 (second series), hits give low values 1.04 | [3] 1.02 | S. cerevisiae deletion strains, locus YNR030W, strain Alg12, hits give low values 1.03 | S. cerevisiae deletion strains, locus YPL055C, strain LGE1, hits give low values 0.972 | [4] 1.02 | S. cerevisiae deletion strains, locus YPR135W, strain CTF4, hits give low values 1.03 | S. cerevisiae strains, strain wild type, hits give low values 1.01

C[C@]12CC[C@@H](O)C[C@H]1CCc1ccccc12
inactive: S. cerevisiae deletion strains, locus YBR021W, strain FUR4, hits give low values 0.967 | [5] 1.01 | S. cerevisiae deletion strains, locus YCL029C, strain bik1, hits give low values 1 | S. cerevisiae deletion strains, locus YDL035C, strain GPR1, hits give low values 1.01 | S. cerevisiae deletion strains, locus YDL074C, strain BRE1, hits give low values 1.04 | [6] 1.01 | S. cerevisiae deletion strains, locus YDL185W, strain tfp1, hits give low values 1.01 | S. cerevisiae deletion strains, locus YDL192W, strain arf1, hits give low values 0.999 | S. cerevisiae deletion strains, locus YDR101C, strain arx1, hits give low values 1.01 | S. cerevisiae deletion strains, locus YDR162C, strain NBP2, hits give low values 1.04 | S. cerevisiae deletion strains, locus YDR318W, strain mcm21, hits give low values 1 | S. cerevisiae deletion strains, locus YDR388W, hits give low values 1.01 | S. cerevisiae deletion strains, locus YDR502C, strain sam2, hits give low values 0.989 | [7] 1.02 | S. cerevisiae deletion strains, locus YER110C, hits give low values 0.999 | S. cerevisiae deletion strains, locus YER155C, strain BEM2, hits give low values 1.01 | S. cerevisiae deletion strains, locus YER167W, strain BCK2, hits give low values 1.02 | S. cerevisiae deletion strains, locus YGL078C, strain dbp3, hits give low values 0.966 | S. cerevisiae deletion strains, locus YGL086W, strain mad1, hits give low values 0.989 | S. cerevisiae deletion strains, locus YGL248W, strain PDE1, hits give low values 1 | S. cerevisiae deletion strains, locus YGR135W, strain pre9, hits give low values 0.992 | S. cerevisiae deletion strains, locus YGR252W, strain gcn5, hits give low values 0.94 | [8] 1.02 | S. cerevisiae deletion strains, locus YHR079C, strain IRE1 (second series), hits give low values 0.997 | S. cerevisiae deletion strains, locus YHR094C, strain hxt1, hits give low values 0.999 | S. cerevisiae deletion strains, locus YHR129C, strain ARP1, hits give low values 1.02 | S. cerevisiae deletion strains, locus YHR200W, strain rpn10, hits give low values 1.01 | S. cerevisiae deletion strains, locus YIL066C, strain RNR3, hits give low values 1.05 | S. cerevisiae deletion strains, locus YIL073C, strain SPO22, hits give low values 1.04 | S. cerevisiae deletion strains, locus YIL125W, strain kgd1, hits give low values 0.996 | S. cerevisiae deletion strains, locus YIR030C, strain dcg1, hits give low values 1.01 | S. cerevisiae deletion strains, locus YJL095W, strain BCK1, hits give low values 1 | S. cerevisiae deletion strains, locus YJL134W, strain LCB3, hits give low values 1.02 | S. cerevisiae deletion strains, locus YJL168C, strain set2, hits give low values 1 | S. cerevisiae deletion strains, locus YJL187C, strain SWE1 (second series), hits give low values 1 | S. cerevisiae deletion strains, locus YKL009W, strain mrt4, hits give low values 1.01 | S. cerevisiae deletion strains, locus YKL068W, hits give low values 1.01 | S. cerevisiae deletion strains, locus YKL085W, strain MDH1 (second series), hits give low values 1.02 | S. cerevisiae deletion strains, locus YKL085W, strain MDH1, hits give low values 1.02 | S. cerevisiae deletion strains, locus YKR001C, strain vps1, hits give low values 0.977 | [9] 0.918 | S. cerevisiae deletion strains, locus YLR058C, strain SHM2, hits give low values 1.02 | S. cerevisiae deletion strains, locus YLR102C, strain apc9, hits give low values 1 | [10] 0.968 | S. cerevisiae deletion strains, locus YLR268W, strain sec22, hits give low values 1 | S. cerevisiae deletion strains, locus YLR371W, strain rom2, hits give low values 1.04 | S. cerevisiae deletion strains, locus YLR418C, strain cdc73, hits give low values 0.973 | S. cerevisiae deletion strains, locus YML016C, strain PPZ1, hits give low values 1.02 | S. cerevisiae deletion strains, locus YML032C, strain rad52, hits give low values 0.99 | S. cerevisiae deletion strains, locus YML124C, strain tub3, hits give low values 1 | S. cerevisiae deletion strains, locus YMR078C, strain ctf18, hits give low values 1 | S. cerevisiae deletion strains, locus YMR223W, strain ubp8, hits give low values 0.985 | S. cerevisiae deletion strains, locus YMR307W, strain GAS1, hits give low values 1.07 | S. cerevisiae deletion strains, locus YNL067W, strain RPL9B, hits give low values 1 | S. cerevisiae deletion strains, locus YNL233W, strain BNI4, hits give low values 1.01 | S. cerevisiae deletion strains, locus YNL250W, strain rad50, hits give low values 1.04 | S. cerevisiae deletion strains, locus YNL271C, strain bni1, hits give low values 1.01 | S. cerevisiae deletion strains, locus YNL298W, strain CLA4, hits give low values 0.989 | S. cerevisiae deletion strains, locus YNL307C, strain MCK1, hits give low values 1 | S. cerevisiae deletion strains, locus YNR052C, strain pop2, hits give low values 0.987 | S. cerevisiae deletion strains, locus YOL006C, strain TOP1, hits give low values 1.09 | S. cerevisiae deletion strains, locus YOL012C, strain htz1 1.06 | S. cerevisiae deletion strains, locus YOL147C, strain pex11, hits give low values 1.01 | S. cerevisiae deletion strains, locus YOR061W, strain CKA2, hits give low values 1.03 | S. cerevisiae deletion strains, locus YOR069W, strain VPS5, hits give low values 1.02 | S. cerevisiae deletion strains, locus YOR136W, strain idh2, hits give low values 0.995 | S. cerevisiae deletion strains, locus YOR144C, strain elg1, hits give low values 1 | S. cerevisiae deletion strains, locus YOR184W, strain ser1, hits give low values 0.978 | S. cerevisiae deletion strains, locus YOR316C, strain cot1, hits give low values 1 | [4] 1.02 | S. cerevisiae deletion strains, locus YPR119W, strain clb2, hits give low values 1 | S. cerevisiae deletion strains, locus YPR141C, strain kar3, hits give low values 1.02 | S. cerevisiae deletion strains, locus YPR163C, strain tif3, hits give low values 1 | S. cerevisiae deletion strains, locus YPR167C, strain met16, hits give low values 0.997 | S. cerevisiae deletion strains, strain wtn01, hits give low values 0.99
